Inconclusive results are not listed. Where a call stands in place of a potency, no number is given. The source made the active and inactive calls. Calls come from the whole dose curve; as a rule, active = well fitted cell-killing curve with a large enough effect; inconclusive = small, poorly fitted or top-dose-only effect, or effect the other way; inactive = no such curve, though single readings can be large or run the other way.
Potency is the fitted concentration of half-maximal effect.

The experiment can be described thus: Viability qHTS for spleen associated tyrosine kinase inhibitor (SYKi) naive MV4-11 cells (AID 1963823). Note: nearly all actives have a fitted effect of over 40% in size. Particulars: MV4-11 AML viability, CellTiter-Glo luminescence, 72 h; series mostly up to 45 µM. An outline of the steps: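 Viability of MV4-11 AML cells lacking prior SYK inhibitor exposure is scored by CellTiter-Glo luminescence following 72 hr compound incubation at 37 C, 5% CO2, seeded at 500 cells per well.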
A general note: In qHTS, concentration-response curves come from the screen itself.
Consider `Cn1sc(=O)n(Cc2ccccc2)c1=O`, for which the Potency is 2.59 µM (active).
Regarding `CC1(C)CC(=O)N(CCCCN2CCN(c3ncccn3)CC2)C(=O)C1`, the Potency result is “inactive”.
Then `CC1=C2C(=O)O[C@@H](c3ccoc3)[C@]2(C)CCC1`, with “inactive”; and `CSc1ccc(C(=O)N[C@@H]2CCCC[C@@H]2NC(=O)CNC(=O)c2cc(C(F)(F)F)ccc2NC(=O)NC(C)C)cc1`, with “inactive”; and `CC1=CCC2C(C)(CO)CCCC2(C)C1CC12OC1C(O)C(CO)=CC2O` (stereo not given), with “inactive”.
The result for `NC1CCC(Nc2cc(-c3cccc(NCc4cccc(F)c4)n3)c(Cl)cn2)CC1` (stereo not given) reads 0.146 µM (active); that for `CC1(C)C(=O)N2c3ccccc3[C@]3(CC(n4cnc5ccccc5c4=O)C(=O)O3)[C@H]2N1O` (stereo not given in full), “inactive”; that for `C=C(C)[C@@H]1CCC2=CC(=O)C[C@@H](C)[C@]2(C)C1`, “inactive”.
Regarding `CC(C)C[C@@H]1NC(=O)[C@@H](Cc2ccccc2)NC(=O)C(CCCCCC(=O)C2CO2)NC(=O)[C@@H]2CCCCN2C1=O` (stereo not given in full), the Potency was 0.0252 µM (active).
The result for `O=C1NC(=O)C(c2cn(-c3ccccc3)nc2-c2ccc(F)cc2)N1` (stereo not given) reads “inactive”; that for `CC(C)(C)NC(=O)[C@H]1CC[C@H]2[C@@H]3CC[C@H]4NC(=O)CC[C@]4(C)[C@H]3CC[C@]12C`, “inactive”; that for `CC#CCn1c(N2CCCC(N)C2)nc2c1c(=O)n(Cc1nc(C)c3ccccc3n1)c(=O)n2C` (stereo not given), “inactive”.
The result for `c1ccc(-c2[nH]ncc2-c2ccnc3ccccc23)nc1` reads “inactive”; that for `CC1=CC(=O)C(C(C)C)=C/C1=N/OC(=O)c1ccccc1C`, 5.17 µM (active).
Turning to `O=C(/C=C/c1ccc(O)cc1)OCC1OC(O)C(OC2OC(CO)C(O)C(O)C2O)C(O)C1O` (stereo not given), the Potency entry was “inactive”.

The values are drawn from PubChem BioAssay (NCATS).
